A selection: hits, their analogues and other compounds. The true share with any hit is near 10%.
GLS inhibitor – qHTS for Inhibitors of Glutaminase (GLS); Potency, µM (doses to about 45.5 µM), for the others: top-dose activity change, negative = inhibition, most hits filed as inhibitors; actives 0.21% (n = 410,000); GLS enzymatic activity, qHTS titration; Glutaminase kidney isoform, mitochondrial (Homo sapiens), O94925; also: % is scaled to controls: 0 for no effect and ±100 for the full control effect
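Compounds were pin-transferred onto hKGA, after which L-glutamine (1 mM solution) and a detection mix of glutamate oxidase, HRP and Amplex Red were added. Initial and 30 min RT fluorescence reads were collected.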
L3MBTL1 inh – qHTS Assay for the Inhibitors of L3MBTL1. Lethal(3)malignant brain tumor-like protein 1 (Homo sapiens), Q9Y468. AlphaScreen L3MBTL1–H3K9me1 peptide binding. Potency, µM (doses to about 57.1 µM), inactives show at the highest dose activity, negative = inhibition, hits mostly inhibitors. actives 0.66% (n = 230,000). AID 485360, 2010; also: % is scaled to controls: 0 for no effect and ±100 for the full control effect; nearly all actives have a fitted effect of over 60% in size
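First, the protein-peptide complex forms for 30 min at room temperature (L3MBTL1 50 nM, biotinylated H3K9me1 peptide 75 nM). Next, compounds are pin-transferred and incubated 30 min. Finally, AlphaScreen beads are added and read after 30 min.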
JMJD2A Tudor inh – qHTS Assay for Inhibitors of JMJD2A-Tudor Domain; actives 4.4% (n = 390,000); AlphaScreen JMJD2A-Tudor / H3K4me3 peptide binding; Lysine-specific demethylase 4A (Homo sapiens), O75164; AID 504339, 2011; Potency, µM (series often up to 114 µM), for inactives: at the highest dose activity change, negative = inhibition, hits mostly inhibitors; also: % is scaled to controls: 0 for no effect and ±100 for the full control effect; nearly all actives have a fitted effect of over 50% in size
G9a block – qHTS Assay for Inhibitors of Histone Lysine Methyltransferase G9a; Potency, µM (doses to about 102 µM), inactives show at the highest dose activity, negative = inhibition, most hits filed as inhibitors; Histone-lysine N-methyltransferase EHMT2 (Homo sapiens), Q96KQ7; AID 504332, 2011; actives 8.8% (n = 350,000); G9a H3K9 monomethylation, AlphaScreen, 2 h; also: % is scaled to controls: 0 for no effect and ±100 for the full control effect; nearly all actives have a fitted effect of over 75% in size
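Signal arises when biotinylated H3K9 peptide, once monomethylated, bridges streptavidin donor and antibody-captured acceptor beads. Enzyme at 20 nM was preincubated 15 min with test compounds; peptide 500 nM and SAM 20 uM then reacted for 2 h.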
BAZ2B inh – qHTS Assay for Inhibitors of BAZ2B. AlphaScreen BAZ2B-H3K14Ac peptide displacement. Potency, µM (highest dose often 114 µM), for the others: top-dose activity change, negative = inhibition, usual class: inhibitors. actives 4.4% (n = 360,000). Bromodomain adjacent to zinc finger domain protein 2B (Homo sapiens), Q9UIF8; also: % is scaled to controls: 0 for no effect and ±100 for the full control effect; nearly all actives have a fitted effect of over 60% in size
Target sequence (Q9UIF8 whole entry, looked up, the tested form may be a part): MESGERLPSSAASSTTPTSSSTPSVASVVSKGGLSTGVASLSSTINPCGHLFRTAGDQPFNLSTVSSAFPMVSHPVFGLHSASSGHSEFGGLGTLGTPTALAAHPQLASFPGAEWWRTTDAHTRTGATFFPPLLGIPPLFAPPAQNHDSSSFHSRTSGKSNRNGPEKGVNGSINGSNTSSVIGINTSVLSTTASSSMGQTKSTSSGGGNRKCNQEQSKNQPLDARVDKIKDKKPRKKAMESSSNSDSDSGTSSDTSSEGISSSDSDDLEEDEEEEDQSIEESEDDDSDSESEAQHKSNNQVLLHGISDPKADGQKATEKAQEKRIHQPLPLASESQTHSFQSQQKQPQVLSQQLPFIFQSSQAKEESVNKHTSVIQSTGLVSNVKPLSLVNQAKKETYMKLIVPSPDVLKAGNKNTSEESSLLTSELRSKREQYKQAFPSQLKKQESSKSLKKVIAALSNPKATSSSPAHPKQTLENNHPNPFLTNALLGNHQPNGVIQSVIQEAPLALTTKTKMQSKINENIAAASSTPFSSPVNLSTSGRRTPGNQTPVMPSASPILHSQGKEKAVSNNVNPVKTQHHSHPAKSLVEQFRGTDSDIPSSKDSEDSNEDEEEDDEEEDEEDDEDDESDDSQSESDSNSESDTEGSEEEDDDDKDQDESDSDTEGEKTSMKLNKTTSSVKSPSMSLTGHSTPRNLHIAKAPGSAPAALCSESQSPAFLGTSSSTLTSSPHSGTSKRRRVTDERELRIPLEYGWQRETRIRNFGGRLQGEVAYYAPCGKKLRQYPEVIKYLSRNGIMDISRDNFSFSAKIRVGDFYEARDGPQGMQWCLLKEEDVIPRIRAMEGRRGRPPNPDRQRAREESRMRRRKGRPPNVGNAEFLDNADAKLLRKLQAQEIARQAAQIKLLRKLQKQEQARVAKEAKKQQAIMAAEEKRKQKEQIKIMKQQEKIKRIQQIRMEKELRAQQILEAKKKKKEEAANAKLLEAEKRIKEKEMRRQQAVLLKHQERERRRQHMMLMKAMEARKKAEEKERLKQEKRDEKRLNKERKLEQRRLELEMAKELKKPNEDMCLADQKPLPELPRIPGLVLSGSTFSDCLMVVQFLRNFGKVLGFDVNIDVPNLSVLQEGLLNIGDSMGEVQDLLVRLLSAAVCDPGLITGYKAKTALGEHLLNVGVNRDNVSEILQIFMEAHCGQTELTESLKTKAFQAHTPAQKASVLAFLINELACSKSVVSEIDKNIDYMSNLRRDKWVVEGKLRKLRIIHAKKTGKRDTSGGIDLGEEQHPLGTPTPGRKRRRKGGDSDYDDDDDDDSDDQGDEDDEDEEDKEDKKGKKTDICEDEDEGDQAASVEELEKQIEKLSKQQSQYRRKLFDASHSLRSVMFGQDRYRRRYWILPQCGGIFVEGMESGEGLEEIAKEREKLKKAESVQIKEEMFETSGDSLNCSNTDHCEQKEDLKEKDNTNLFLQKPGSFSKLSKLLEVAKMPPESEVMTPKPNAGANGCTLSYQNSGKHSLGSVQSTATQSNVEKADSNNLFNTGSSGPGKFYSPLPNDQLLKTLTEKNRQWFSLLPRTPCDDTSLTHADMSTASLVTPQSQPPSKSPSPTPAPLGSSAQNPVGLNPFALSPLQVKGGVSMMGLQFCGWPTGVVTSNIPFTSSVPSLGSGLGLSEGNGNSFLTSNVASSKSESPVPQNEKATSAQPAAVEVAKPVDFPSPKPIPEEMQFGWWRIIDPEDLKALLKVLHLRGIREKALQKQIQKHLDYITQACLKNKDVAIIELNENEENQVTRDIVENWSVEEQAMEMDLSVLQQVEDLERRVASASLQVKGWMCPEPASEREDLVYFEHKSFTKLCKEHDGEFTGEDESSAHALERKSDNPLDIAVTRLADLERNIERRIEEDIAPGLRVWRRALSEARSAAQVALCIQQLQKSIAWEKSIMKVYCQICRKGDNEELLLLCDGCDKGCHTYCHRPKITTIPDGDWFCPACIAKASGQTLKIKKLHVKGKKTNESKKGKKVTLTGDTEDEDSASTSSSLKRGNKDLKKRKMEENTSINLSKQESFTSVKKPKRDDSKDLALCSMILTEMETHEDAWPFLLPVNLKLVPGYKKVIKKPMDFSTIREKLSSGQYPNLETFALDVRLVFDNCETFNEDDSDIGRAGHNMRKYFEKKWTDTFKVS
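Inhibition is scored as reduced AlphaScreen emission. The BAZ2B/b-H3(5-23)K14Ac complex (50 nM each) in PBS pH 7.4, 0.01% Tween-20 meets compound (up to 110 uM) for 30 min at RT before bead addition.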
HP1b binding inh – HTS for Inhibitors of HP1-beta Chromodomain Interactions with Methylated Histone Tails; actives 0.56% (n = 390,000); Chromobox protein homolog 1 (Homo sapiens), P83916; AlphaScreen HP1-beta / biotin-H3K9me3 peptide binding; Potency, µM (highest dose often 114 µM), for inactives: at the highest dose activity change, negative = inhibition, usual class: inhibitors; also: nearly all actives have a fitted effect of over 70% in size
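AlphaScreen: HP1-beta (50 nM) preformed 30 min with biotin-H3(1-18)K9me3 peptide (50 nM) in PBS pH 7.4, 0.01% Tween-20. Compound added for 30 min at RT, then streptavidin donor/nickel chelate acceptor beads (10 ug/mL) for 30 min.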
Starred values were filed as active, the others as inactive; u = inconclusive; x = no result shown; ! = repeats disagree; [ ] = another dose, or the depositor's remark. Calls follow the shape of the dose curve; as a rule, active = well fitted curve in the direction sought with a large enough effect; inconclusive = small, poorly fitted or top-dose-only effect, or another doubt; inactive = no such curve, though single readings can be large; an effect the other way counts as inactive or inconclusive. Potency is read from the fitted curve at half-maximal effect.

SMILES	GLS inhibitor	L3MBTL1 inh	JMJD2A Tudor inh	G9a block	BAZ2B inh	HP1b binding inh
CC1(C)CC(=O)C=C(NCCN2CCN(C(=O)Cc3ccc(Cl)cc3)CC2)C1	1%	-14%	-3%	71µM*	6%	20%
O=C1C(=O)c2ccccc2-c2ccccc21	-8%	x	-26%	u	u	20%
COc1ccc(CCn2c(O)c(C=NCc3cccnc3)c(=O)[nH]c2=O)cc1OC	63%	10%	2%[11.4 µM]	9%[12.7 µM]	-3%	-12%
CCOC(=O)c1ccc(N2C(=O)CC(N3CCC(O)(c4ccc(Br)cc4)CC3)C2=O)cc1 (stereo not drawn)	5%	x	-4%	50µM*	28%	48%
Cn1c(=O)oc2cc(NC(=O)CCl)ccc21	9%	x	-15%	-6%[12.7 µM]	2%	54%
C=C(C)[C@H]1CN[C@H](C(=O)O)[C@H]1CC(=O)O	0%	x	40µM*	9%[12.7 µM]	x	u
CCCCC/C=C\C/C=C\C/C=C\C/C=C\CCCC(=O)Nc1ccc(O)cc1C	x	x	x	4%[59 µM]	x	x
N[C@@]1(C(=O)O)CC[C@@H](C(=O)O)C1	-4%	0%	50µM*	30µM*!	-1%	-16%
NC(=O)c1ccc(N=Nc2c(O)[nH]c(=O)[nH]c2=O)cc1	x	8%	x	18%	-2%	x
Cc1nn(CCc2n[nH]c(=S)n2-c2cccc(Cl)c2)c(C)c1[N+](=O)[O-]	13%	x	45µM*	1.1µM*	2%	21%
CCN1C(=O)/C(=C\c2ccc([N+](=O)[O-])s2)C(=O)NC1=S	x	x	x	2.8µM*	10µM*	x
COc1ccc(/C=C2\C(=O)NC(=S)N(C)C2=O)cc1C	135%	1%	4µM*	x	u	8.9µM*
C=C(C)C(=O)Nc1cccc(C2=NOC3(C2)C[C@H](C(N)=O)N(C(=O)/C=C/C)C3)c1 (stereo partly drawn)	-3%	x	8.9µM*	u	7.1µM*	8.9µM*
C[C@]12CCC3C(CC[C@H]4C[C@H](O)CC[C@]34C)[C@@H]1CC[C@@H]2C(=O)CO (stereo partly drawn)	x	x	x	31%[59 µM]	x	x
COC(=O)C(O)(c1ccc(N(C)C(=O)c2cccs2)cc1)C(F)(F)F (stereo not drawn)	u	3%	22µM*	-7%	-8%	-1%
C/C(=N\Nc1ccccc1)c1c(O)n(Cc2ccccc2)c(=O)[nH]c1=O	27%	15%	u	10µM*	-11%	29%
O=C1NC(=O)N(c2ccccc2)C(=O)/C1=C/C=C/c1ccco1	28%	x	-29%	35µM*	-35%	-19%
CCC(=O)N1CCN(c2cc3c(cc2F)c(=O)c(C(=O)O)cn3CC)CC1	-8%	x	6.3µM*	x	x	3%
COC(=O)C(O)(c1ccc(N(C)C)cc1)C(F)(F)F (stereo not drawn)	16%	-5%	-14%	-11%	-19%	23%
CCOc1ccc(C(=O)Nc2ccc3nc(SCCOc4ccccc4)sc3c2)cc1	4%	x	-1%	2%[59 µM]	u	35%
CN1CCN(c2nc(N)cc(=O)[nH]2)CC1	6%	0%	-10%	39%[0.501 µM]	2%	23%
O=C1C=C2C=CC3C[C@@]2(O1)C1CCCCN31 (stereo partly drawn)	53%	x	x	-38%[2.33 µM]	x	x
S=c1[nH]nc(-c2ccn[nH]2)n1-c1ccccc1Cl	14%	-4%	20µM*	3.2µM*	50µM*	u
CCOC(=O)c1c(C)n(CCN2CCN(C)CC2)c2ccc(OC)cc12	14%	-2%	18µM*	u	-34%	u
c1ccc(N2CC[C@@]3(CCCNC3)C2)cc1	x	x	x	-30%[12.7 µM]	x	x
SMILES	GLS inhibitor	L3MBTL1 inh	JMJD2A Tudor inh	G9a block	BAZ2B inh	HP1b binding inh
C[C@H](NC(=O)[C@@H](N)Cc1ccc(O)cc1)C(=O)NCC(=O)N(C)[C@@H](Cc1ccccc1)C(=O)NCCO	x	x	x	35%[59 µM]	x	x
CCOC(=O)c1ccc2c(c1)n(CCO)c(C)[n+]2CC	11%	2%	50µM*	35µM*	10%	19%
COc1ccc(CCNCc2sccc2C)cc1OC	8%	2%	-2%	10%	-16%	37%
Cc1ccc2c(=O)n(-c3cccc(Cl)c3)c(=O)[nH]c2c1	-21%	x	-8%	u	0%	41%
C=CCn1c(CSc2ccccc2[N+](=O)[O-])n[nH]c1=S	u	x	8.9µM*	1.3µM*	40µM*	u
Cc1ccc(N)c(C(=O)c2ccc(Br)cc2)c1	1%	x	28µM*	16µM*	40µM*	u
Brc1ccc2[nH]cc(C=NN3CCCCCC3)c2c1	23%	x	50µM*	x	x	u
Nc1ccc([As](=O)(O)O)cc1	-3%	8%	-9%	-18%[59 µM]	6%	55%
CC(C)(C)N1C(=O)NC(=O)/C(=C\c2ccc3c(c2)CCN3CCCCl)C1=O	0%	x	40µM*	40µM*	u	u
CN(C)CCN(C(=O)c1cc(Cl)sc1Cl)c1nc2ccc(F)cc2s1	11%	-2%	u	11µM*	u	-14%
CON(C)C(=O)Nc1ccc(Cl)cc1	0%	0%	-9%	-43%[59 µM]	5%	14%
COc1ccccc1CCNCc1ccc(OC)c(OC)c1OC	3%	11%	20µM*	x	40µM*	-35%
CCCN1C[C@H](C)N([C@H](c2ccc(C(=O)N(CC)CC)cc2)c2cccc(OC)c2)C[C@H]1C	x	x	x	7%[59 µM]	x	x
COc1ccc(/C=C/C2=CCN(C)CC2)cc1	18%	-7%	-18%	79µM*	-21%	28%
NC(N)=NN=C(/C=C/c1ccc([N+](=O)[O-])o1)/C=C/c1ccc([N+](=O)[O-])o1	-4%	x	x	u	x	x
CNc1ccc2nc3ccccc3[n+](C)c2c1	-22%	x	-33%	-33%[2.33 µM]	35µM*	u
CC1COC2=C1C(=O)C(=O)c1c2ccc2c1CCCC2(C)C (stereo not drawn)	x	x	x	7.1µM*	x	x
COc1ccc(S(=O)(=O)N2CCOCC2)cc1NC(=O)COC(=O)Cc1ccccc1	1%	2%	-5%	x	x	14%
O=C1NC(=O)N(c2ccc3c(c2)OCO3)C(=O)/C1=C/c1ccc(N2CCCC2)o1	3%	-6%	-2%	u	-35%	24%

Bioassay records: PubChem, National Center for Advancing Translational Sciences (NCATS)
